Source: PubChem BioAssay (Tox21)
Records with an inconclusive call do not appear. Values without a mark were called inactive. Active and inactive are the calls of the source. Calls come from the whole dose curve.

Assay: qHTS assay for small molecule disruptors of the mitochondrial membrane potential - cell viability (AID 720634);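 note: human HepG2 liver cancer cells; nearly all actives have a fitted effect of over 20% in size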
Settings: HepG2 viability, ATP luminescence (CellTiter-Glo), 1 h; series mostly up to 83.2 µM; activity change, negative = cytotoxicity: at the top concentration
Text: U.S. Tox21 Program National Center for Advancing Translational Sciences [NCATS] NIH Chemical Genomics Center [NCGC] U.S. Environmental Protection Agency [EPA] National Institutes of Environmental Health Sciences [NIEHS] National Toxicology Program [NTP] U.S. Food and Drug Administration [FDA] Tox21 Assay Overview: Mitochondrial membrane potential (MMP), one of the parameters for mitochondrial function, is generated by mitochondrial electron transport chain that creates an electrochemical gradient by a series of redox reactions. This gradient drives the synthesis of ATP, a crucial molecule for various cellular processes. Measuring MMP in living cells is commonly used to assess the effect of chemicals on mitochondrial function; decreases in MMP can be detected using lipophilic cationic fluorescent dyes. […] The dye accumulates in the mitochondria of healthy cells as aggregates, with red fluorescence. The mitochondrial potential decreases and the dye could not accumulate in the mitochondria and remains in the cytoplasm in monomers, with green fluorescence. In addition to the mitochondrial potential assay, these cells were also used to test the cytotoxicity by determining the cell viability in the culture based on the quantitation of ATP present. The cytotoxicity was measured in the same assay well of MMP assay.
Tox21 Assay Protocol Summary: 2,000 HepG2 cells in 5 uL/well were dispensed into black, clear-bottom 1536-well plates using a Multidrop Combi (Thermo Scientific) dispenser. The assay plates were incubated for an overnight at 37 C to allow cells to attach to the wells, followed by the transfer of 23 nL compound or DMSO vehicle by a pin tool (Kalypsys). The plates were incubated for 1 hr at 37 C and 5% CO2, followed by the addition of 5 uL of 2X m-MPI dye into each well using Flying Reagent Dispenser (Aurora Discovery) and then CellTiter-Glo reagent was added at 4 uL/well and incubated 30 min at room temperature. Then luminescence intensity was quantified on a ViewLux CCD-based plate reader.
% is set by controls: 0 for no effect and ±100 for the full control effect.

Row | Structure (SMILES) | activity change, negative = cytotoxicity | Potency
1 | CCCCNc1ccccc1 | -3.81% | –
2 | Oc1cc(O)c2c(c1)O[C@H](c1ccc(O)c(O)c1)[C@H](O)C2 | -13.4% | –
3 | CC(=O)c1ccc(C)cc1 | 12.3% | –
4 | CC(=O)OC(C)(C)C | 12.5% | –
5 | CC/C=C\CCCCO | 8.45% | –
6 | CCCCCCCCCCC1CO1 (stereo not given) | 14.2% | –
7 | C1CCCCCCCCCCC1 | 8.66% [at 39.1 µM] | –
8 | C=C(C)C(=O)OCCC(C)OC(=O)C(=C)C (stereo not given) | 12.3% | –
9 | c1cc(CN2CCCCC2)cc(OCCCNc2nc3ccccc3s2)c1 | -4.3% | –
10 | CSc1nc(NC2CC2)nc(NC(C)(C)C)n1 | -15.9% | –
11 | COc1ccc(NC(C)=O)cc1 | 9.22% [at 95.3 µM] | –
12 | CC(C)=CC(=O)O | 6.33% | –
13 | CCCC(C)CO (stereo not given) | 2.38% | –
14 | Nc1cc(C(Cl)=C(Cl)Cl)c(S(N)(=O)=O)cc1S(N)(=O)=O | – | inactive
15 | CC(C)=CCC/C(C)=C/C(=O)O | -1.21% | –
16 | CCC(=O)Nc1cccc(N)c1 | 11.4% | –
17 | Cc1ccc(N)cc1[N+](=O)[O-] | 15.4% [at 95.3 µM] | –
18 | COc1cccc(OC)c1 | 6.48% | –
19 | N#CC1(O)CCCCC1 | 6.97% [at 95.3 µM] | –
20 | O=[N+]([O-])c1ccc(CCO)cc1 | -9.72% | –

Row | Structure (SMILES) | activity change, negative = cytotoxicity | Potency
21 | CC(CCO)CCCC(C)(C)O (stereo not given) | 11.2% | –
22 | NS(=O)(=O)c1cc(C2(O)NC(=O)c3ccccc32)ccc1Cl (stereo not given) | 10.2% [at 39.1 µM] | –
23 | CC(C)COC(=O)c1ccccc1O | -0.883% | –
24 | CCc1cc(S(=O)(=O)O)c2cc(C(C)C)cccc1-2 | -2.59% | –
25 | COc1nc(C)nc(N)n1 | -11.5% | –
26 | C[N+](C)(C)CC[N+]1(C)Cc2c(Cl)c(Cl)c(Cl)c(Cl)c2C1 | 10.6% | –
27 | N#CCc1ccccc1[N+](=O)[O-] | -2.02% | –
28 | CCn1cc(C(=O)O)c(=O)c2cc(F)c(N3CCN(C)CC3)cc21 | 0.31% | –
29 | COC(=O)C1=C(C)NC(C)=C(C(=O)OCC(C)=O)C1c1ccccc1[N+](=O)[O-] (stereo not given) | -7.03% | –
30 | CCCCCCCCCCCCCCC | 8.27% | –
31 | FC(F)(F)C(F)(F)C(F)(F)C(F)(F)C(F)(F)C(F)(F)C(F)(F)C(F)(F)C(F)(F)C(F)(F)F | 3.63% [at 8.08 µM] | –
32 | NS(=O)(=O)c1cc2c(cc1Cl)NC(CSCc1ccccc1)=NS2(=O)=O | 9.84% [at 39.1 µM] | –
33 | Nc1ccn(C2CO[C@H](CO)O2)c(=O)n1 (stereo not given in full) | -6.87% | –
34 | CC(C)c1ccc2oc3nc(N)c(C(=O)O)cc3c(=O)c2c1 | -16.6% | –
35 | O=C(O)/C=C/c1ccc(/C=C/C(=O)O)cc1 | 11% | –
36 | Nc1[nH]c(=O)ncc1F | -3.71% [at 39.1 µM] | –
37 | C#CC(O)C(CC)CCCC (stereo not given) | 3.47% | –
38 | CCC(=O)/C=C/c1ccc(OC)cc1 | -5.4% | –
39 | CC(=O)O[C@H](CC(=O)[O-])C[N+](C)(C)C | 15.8% | –
40 | Cn1ccc2cc3c(cc21)CCN3C(=O)Nc1cccnc1 | -5.92% | –
